# PubChem BioAssay
# The source made the active and inactive calls.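 How the source made its calls, unless noted: active means inhibition of the reporter signal at or above 50%; inactive means inhibition below 50%.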
# How the values were obtained:
# [1] = inhibitors of TNFa-induced NFkB p65 translocation, primary screen, imaging, HUVEC, MLSMR starter and 10KST1 sets (AID 438;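 active means inhibition above 20% together with a positive visual image hit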;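 further: compound added about 3h40 before a 20 min TNFalpha stimulation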;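 on inhibition: signal is the nuclear over cytoplasmic p65 intensity ratio per well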); conditions: HUVEC TNFa-induced p65 nuclear translocation; cell count: measured here: nuclei count (cytotoxicity indicator), at 2.08 µM; inhibition: at 2 µM, stronger effect = higher value, 0% TNFa-plus-vehicle, 100% no-TNFa wells
# [2] = reduction of polyQ htt aggregates in cells – imaging, exon1htt(103Q)mCFP cells, high-content imaging, primary screen (AID 483;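 active means visual image review flags a hit and inhibition of aggregation exceeds 20%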;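 further: compound exposure lasted 3 days before fixation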;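 on nuclei count: percent of the per-plate median nuclei count of sample wells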); conditions: exon1htt(103Q)mCFP cell line, aggregate imaging, at 2 µM; inhibition of aggregation: stronger effect = higher value; nuclei count: measured here: cell count, toxicity
# [3] = endothelial E-selectin expression blockers – imaging, HUVEC, immunofluorescence, MLSMR starter and 10KST1 sets, primary screen (AID 487;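 active means visually confirmed hit in the image check and inhibition above 20%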;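 on inhibition: signal is fraction of cell area covered by stained E-selectin grains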;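 on nuclei count: 100% = median nuclei count of all wells on the same plate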); conditions: HUVEC TNFalpha-induced E-selectin immunofluorescence imaging, at 2 µM; inhibition: stronger effect = higher value; nuclei count: measured here: cell number, toxicity
# [4] = target: Voltage-gated potassium channel subunit beta-2 (Rattus norvegicus) (UniProt P62483); assay: inhibitors of rat Kvbeta2 reductase activity – biochemical, NADPH fluorescence, primary screen (AID 622;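 active means fluorescence slope higher than the sample average by over 3 SD, cut at about -0.22 in these data, passing the limit was not always enough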;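 further: slope of raw intensity against log time taken from 70 to 1610 s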); conditions: recombinant KvBeta, 4-cyanobenzaldehyde reduction, at 10 µM, stronger effect = higher value
# [5] = target: Voltage-gated potassium channel subunit beta-2 (Rattus norvegicus) (UniProt P62483); assay: enhancers of rat Kvbeta2 NADPH turnover – biochemical, NADPH fluorescence, primary screen (AID 623;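 active means NADPH fluorescence slope more negative than the mean of all samples by about 3 SD, 99.7% confidence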;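 further: fluorescence intensity change per second fitted from 20 to 320 s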); conditions: Recombinant KvBeta, NADPH fluorescence decrease slope, 10 min; at 10 µM; stronger effect = lower value
# [6] = target: Alpha-2C adrenergic receptor (Homo sapiens) (UniProt P18825); assay: compounds altering alpha2C-coupled GIRK flux – cell-based, HEK293 alpha2C/GIRK1/2, thallium flux, primary screen (AID 624;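 active means fluorescence slope after compound addition differing from the mean of all screened samples at 99.7% confidence, in either direction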;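 further: slope of fluorescence ratio to pre-addition baseline per second over 15 to 24 s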); conditions: thallium flux BTC fluorescence, at 10 µM, actives lie on both sides
# [7] = blockers of RIG-like receptor reporter activation – cell-based, Sendai virus stimulus, luciferase, 10K MLSCN set, TLR/RLR signaling modifier project, primary screen (AID 602276;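 active means inhibition at or above 50% at 10 µM; inactive means inhibition below 50%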;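 further: firefly luciferase from ISG56 promoter only with Renilla not read in this screen; 0% = Sendai virus plus DMSO and 100% = medium plus DMSO without virus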); conditions: HEK293 RL24 IRF3 luciferase reporter, at 10 µM, stronger effect = higher value
# [8] = TLR3 IRF3 reporter activation blockers – cell-based, poly I:C stimulus, luciferase, 10K MLSCN set, primary screen (AID 602277); conditions: HEK293-TLR3 RL24 IRF3 luciferase reporter, at 10 µM, stronger effect = higher value
# Sequence of Alpha-2C adrenergic receptor (Homo sapiens) (P18825 whole entry, looked up): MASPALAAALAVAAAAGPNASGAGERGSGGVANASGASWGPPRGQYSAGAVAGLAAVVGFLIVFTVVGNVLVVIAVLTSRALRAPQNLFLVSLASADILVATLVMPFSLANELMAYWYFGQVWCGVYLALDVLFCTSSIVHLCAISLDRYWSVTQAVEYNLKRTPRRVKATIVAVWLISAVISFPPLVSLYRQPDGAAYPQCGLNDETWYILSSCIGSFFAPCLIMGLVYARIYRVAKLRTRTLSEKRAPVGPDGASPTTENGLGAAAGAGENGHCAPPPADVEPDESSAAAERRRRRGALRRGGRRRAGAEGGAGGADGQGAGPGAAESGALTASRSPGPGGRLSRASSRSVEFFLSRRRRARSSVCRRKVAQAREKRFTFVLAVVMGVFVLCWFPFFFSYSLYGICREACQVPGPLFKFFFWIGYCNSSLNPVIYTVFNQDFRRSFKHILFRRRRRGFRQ
# Sequence of Voltage-gated potassium channel subunit beta-2 (Rattus norvegicus) (P62483 whole entry, looked up): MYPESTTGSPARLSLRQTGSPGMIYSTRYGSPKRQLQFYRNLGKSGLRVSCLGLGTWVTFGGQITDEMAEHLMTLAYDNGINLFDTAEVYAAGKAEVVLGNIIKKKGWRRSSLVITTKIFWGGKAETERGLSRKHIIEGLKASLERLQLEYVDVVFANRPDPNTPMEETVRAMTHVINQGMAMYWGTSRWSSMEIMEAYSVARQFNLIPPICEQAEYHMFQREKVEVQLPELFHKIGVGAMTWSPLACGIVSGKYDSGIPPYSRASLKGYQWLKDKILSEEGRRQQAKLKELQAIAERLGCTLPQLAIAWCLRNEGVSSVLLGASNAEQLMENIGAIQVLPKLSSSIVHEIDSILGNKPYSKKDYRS
SMILES,cell count [1],inhibition [1],inhibition of aggregation [2],nuclei count [2],inhibition [3],nuclei count [3],fluorescence slope [4],NADPH fluorescence slope [5],slope [6],inhibition [7],inhibition [8]
CCOC(=O)c1ccc(NC(=O)CCc2c(C)nc3ncnn3c2C)cc1,402,1.9% (inactive),-19.7% (inactive),107%,-138% (inactive),116%,-0.508 (inactive),6.6e-06 (inactive),0.00565 (inactive),-2.81% (inactive),7.84% (inactive)
COC(=O)c1ccccc1NC(=O)C1CCN(S(=O)(=O)c2cc(C)ccc2OC)CC1,607,3.6% (inactive),-20.2% (inactive),111%,-76.8% (inactive),123%,-0.454 (inactive),-2.4e-07 (inactive),0.00507 (inactive),18.9% (inactive),28.7% (inactive)
COc1cccc(/C=N/n2c(-c3ccco3)nc3ccccc3c2=O)c1,692,-0.9% (inactive),-10.2% (inactive),74.5%,33.1% (inactive),105%,-0.293 (inactive),-4.4e-05 (inactive),0.00576 (inactive),-12.1% (inactive),-6.01% (inactive)
Cc1ccc(S(=O)(=O)NCCN2CCOCC2)cc1C,408,-14.3% (inactive),21.7% (inactive),92.2%,31.4% (inactive),86.3%,-0.611 (inactive),1.4e-07 (inactive),0.00599 (inactive),13.7% (inactive),26.5% (inactive)
Cc1ccccc1C(=O)Nc1c(C(=O)N2CCCC2)cnn1-c1ccccc1,314,-6.8% (inactive),2.8% (inactive),83.6%,-34.4% (inactive),84%,-0.596 (inactive),-2.6e-05 (inactive),0.00707 (inactive),13.2% (inactive),26.1% (inactive)
CCc1nn(CC(=O)N2CCN(Cc3ccc4c(c3)OCO4)CC2)c(=O)c2cc3occc3n12,341,1.7% (inactive),-11.1% (inactive),90.2%,-0.9% (inactive),105%,-0.353 (inactive),-1.6e-05 (inactive),0.00432 (inactive),-5.95% (inactive),-24.9% (inactive)
Oc1ccccc1-c1nnc(COc2ccc(Cl)cc2Cl)o1,766,-8.5% (inactive),-1.7% (inactive),127%,-23.4% (inactive),113%,-0.54 (inactive),-2.9e-05 (inactive),0.00718 (inactive),-0.185% (inactive),-1.08% (inactive)
COC(=O)Cc1cc(=O)[nH]c(Nc2nc3ccccc3o2)n1,354,-1.4% (inactive),-11.1% (inactive),108%,-125% (inactive),112%,-0.268 (inactive),-3.1e-06 (inactive),0.00603 (inactive),-2.52% (inactive),-64.7% (inactive)
